Test results from PubChem BioAssay (NCI).
This is part of a sample that, as a whole, favours compounds with a hit. Of some 79,000 tested, about 15% had one in any assay. Rule as the data show it: active = growth inhibition above about 70%; inactive = the rest.

Legend:
[1] = NCI Yeast Anticancer Drug Screen. Data for the rad50 strain (AID 155);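 also: 0% = growth of vehicle-only cultures of the same strain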; details: S. cerevisiae rad50 strain growth inhibition; at 50.0 µM; active compounds read high
Procedure, shortened: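 Compounds were tested on a yeast strain with an engineered DNA damage repair alteration; the reported value is growth inhibition normalised to vehicle treatment.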

[2] = NCI Yeast Anticancer Drug Screen. Data for the mec2-1 strain (AID 157); details: S. cerevisiae mec2-1 strain, at 50.0 µM, active compounds read high
Procedure, shortened: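 Growth inhibition is read against vehicle-treated controls after compound exposure of the mec2-1 yeast strain, which is defective in DNA damage repair or cell cycle control.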

[3] = NCI Yeast Anticancer Drug Screen. Data for the sgs1 mgt1 strain (AID 161);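 also: 0% = growth of cultures given vehicle only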; details: S. cerevisiae sgs1 mgt1 strain, at 50.0 µM, active compounds read high
Procedure, shortened: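 This yeast growth screen uses a strain with defined DNA-repair lesions; compound-treated growth is compared with vehicle-treated growth.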

[4] = NCI Yeast Anticancer Drug Screen. Data for the cln2 rad14 strain (AID 165);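 also: 0% = growth equal to vehicle treated cultures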; details: S. cerevisiae cln2 rad14 strain, at 50.0 µM, active compounds read high
Procedure, shortened: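 Growth inhibition, relative to vehicle-treated controls, is the read-out. The test organism is a yeast strain with defined genetic alterations, cln2 rad14.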

[5] = NCI Yeast Anticancer Drug Screen. Data for the bub3 strain (AID 167); details: S. cerevisiae bub3 mutant strain, at 50.0 µM, active compounds read high
Procedure, shortened: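 Growth of a checkpoint-deficient yeast mutant is measured after compound exposure. Values represent inhibition relative to vehicle.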

[6] = NCI Yeast Anticancer Drug Screen. Data for the mlh1 rad18 strain (AID 175); details: S. cerevisiae mlh1 rad18 strain growth inhibition; at 50.0 µM; active compounds read high
Procedure, shortened: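 Cells of a genetically altered yeast strain, deficient in DNA damage repair, were treated with compound. Their growth was then compared with that of vehicle-treated cultures to give inhibition.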

Measured: growth inhibition

COC(=O)C1=C(C)NC(C)=C(C(=O)OC)C1c1ccc(NC(C)=O)cc1
inactive: [1] 4.7% | [2] -3.7% | [3] 13.3% | [4] -6.25% | [5] 5.25% | [6] 10.9%

O=C(COc1ccc(Cl)cc1)NCCOC(=O)COc1ccc(Cl)cc1
inactive: [1] 37.5% | [2] 20.4% | [3] 12.2% | [4] 18.2% | [5] 21.3% | [6] 52.3%

CC(=O)NC(=O)CCc1ccccc1
inactive: [1] -12.2% | [2] -12.7% | [3] -20.3% | [4] -26.1% | [5] -8.15% | [6] -6%

Cc1cccnc1Nc1ncccc1C
inactive: [1] 13.8% | [2] -18.8% | [3] 10.9% | [4] 14.3% | [5] 8.3% | [6] 10.8%

CCSc1ccc(N=[N+]([O-])c2ccc(SCC)c(Cl)c2)cc1Cl
inactive: [1] -5.6% | [2] 10.8% | [3] 1.65% | [4] -17.1% | [5] -4.6% | [6] 9.3%

Cc1cc2c(C(C)C)c(O)c(O)c(C=Nc3ccccc3O)c2c(O)c1-c1c(C)cc2c(C(C)C)c(O)c(O)c(C=Nc3ccccc3O)c2c1O
inactive: [1] -25.3% | [2] -9.2% | [3] -20.9% | [4] -23.4% | [5] -9.75% | [6] -26.3%

O=C(N/N=C\c1ccccc1)Nc1cccc2ccccc12
inactive: [1] -27.4% | [2] 16.4% | [3] 20.3% | [4] -25.9% | [5] 27.9% | [6] -9.75%

O=[n+]1c2c(n([O-])c3ccccc31)CCCCC2
inactive: [1] 19.6% | [2] -12.7% | [3] -1.9% | [4] -32.5% | [5] -8.35% | [6] -2.85%

CCSC(C(OC(C)=O)C(OC(C)=O)C(COC(C)=O)OC(C)=O)n1cnc2c(=S)nc[nH]c21 (configuration not stated)
inactive: [1] 6.75% | [2] -0.45% | [3] 9.35% | [4] 18.8% | [5] -1.55% | [6] 1.7%

CN(C)c1ccc(N=O)c(O)c1
inactive: [1] -3.35% | [2] -6.45% | [3] -63% | [4] 13.6% | [5] -15.8% | [6] 3%

O=c1cc([N+](=O)[O-])c2c([nH]1)CCC2
inactive: [1] -5.3% | [2] 1.3% | [3] 12.8% | [4] -27.8% | [5] -6.15% | [6] -0.5%

CC(=O)OCC1OC(SC2=NC(=O)/C(=C/c3ccccc3)S2)C(OC(C)=O)C(OC(C)=O)C1OC(C)=O (configuration not stated)
inactive: [1] 40.2% | [2] 35.4% | [3] 55.4% | [4] 15.8% | [5] -4.1% | [6] 43.8%

CCC[n+]1ccc(CCS(=O)(=O)c2ccc(N)cc2)cc1
inactive: [1] 6.15% | [2] -6.55% | [3] 1.9% | [4] -6% | [5] 21.4% | [6] -16.7%

N#CCc1n[nH]c(Cc2ccccc2)n1
inactive: [1] 2.35% | [2] 6.6% | [3] 3.9% | [4] 7.6% | [5] 0.8% | [6] 12.4%

COc1ccc(/C=C/C(=O)c2sc(N)nc2C)cc1
inactive: [1] 26.5% | [2] -5.55% | [3] -0.4% | [4] 24.6% | [5] 3.95% | [6] 13.6%

C=CC1=C(C)C2=NC1=CC1=NC(=CC3=C(C)C4=C(O)[C@H](C(=O)OC)C(=C5NC(=C2)[C@@H](C)[C@@H]5CCC(=O)O)C4=N3)C(CC)=C1C
inactive: [1] 1.65% | [2] 8.1% | [3] 31.2% | [4] 28.1% | [5] 21.1% | [6] 5.9%

CC(=O)/C(=N/O)C(C)C
inactive: [1] 4.6% | [2] -3.5% | [3] 6.35% | [4] -0.35% | [5] -0.45% | [6] 2.8%

Cc1cc(C)c(C)c(CN)c1C
inactive: [1] -20% | [2] -5.85% | [3] -9.35% | [4] 7.8% | [5] 13.7% | [6] -3%

CC[C@]1(O)C(=O)OCc2c1cc1n(c2=O)Cc2cc3c(N)cccc3nc2-1
inactive: [1] 16.1% | [2] 14% | [3] 9.75% | [4] -0.25% | [5] 14.2% | [6] 45%

O=C(/C=C/c1ccc(Cl)cc1)c1ccccc1O
inactive: [1] -9.15% | [2] 9.8% | [3] -6.05% | [4] -10.8% | [5] -1.25% | [6] 11.1%

COc1ccc(C2CC(=O)C(C(=O)OC3CCCCC3)C2c2ccc(OC)cc2)cc1 (configuration not stated)
inactive: [1] 13.9% | [2] 16.2% | [3] 15.8% | [4] 28.1% | [5] -3.25% | [6] 19.5%

ON=C(C(Cl)(Cl)Cl)C(Cl)(Cl)Cl
inactive: [1] -17.2% | [2] -26% | [3] -8.35% | [4] 4.9% | [5] -11.9% | [6] -29.8%

COc1cc(C2N3CCCN2CC3)cc(OC)c1OC (configuration not stated)
inactive: [1] -3.75% | [2] 0.35% | [3] -21.6% | [4] -3.5% | [5] -7.75% | [6] -2.55%

O=S(=O)(O)c1ccc(Nc2ccnc3cc(Cl)ccc23)cc1
inactive: [1] -21.4% | [2] -32.1% | [3] -39.8% | [4] -3.9% | [5] -29.1% | [6] -10%

CCCCOP(=O)(OCCCC)C(c1ccccc1)(c1ccccc1)c1ccccc1
inactive: [1] 48.9% | [2] 42.5% | [3] 49.8% | [4] 42.5% | [5] 5.9% | [6] 59.6%

COc1ccc2c(c1)c1c3c(ccc4ncn2c43)N(CCO)CCN=1
inactive: [1] -19.6% | [2] -52% | [3] -25.9% | [4] -23.5% | [5] -12% | [6] 1.6%

CN1CCn2c(Br)ccc2C1=O
inactive: [1] 13.6% | [2] -11.6% | [3] -1.55% | [4] 8.45% | [5] 2.65% | [6] -3.3%

Cc1cc[c]([Sb]2([c]3ccc(C)cc3)([c]3ccc(C)cc3)[NH]c3cc(C(c4ccccc4)(c4ccccc4)c4ccccc4)cc(C(C)(C)C)c3[O]2)cc1
inactive: [1] -1.65% | [2] 14.3% | [3] 5.15% | [4] -23.6% | [5] -1.25% | [6] 11.1%

O=C(Nc1ccn(C2CCC(CO)O2)c(=O)n1)c1ccccc1 (configuration not stated)
inactive: [1] 35.8% | [2] -3.05% | [3] -16.7% | [4] -23.8% | [5] 4.25% | [6] -7.55%

CC1=C/C(=N\O)C(C(O)(C(F)(F)F)C(F)(F)F)C(C)(C)C1 (configuration not stated)
inactive: [1] -37.7% | [2] -39% | [3] -17.4% | [4] -12.5% | [5] -7.35% | [6] 2.9%

CC(=O)OC1CCC2(C)C(=CCC3C4CCC(=O)NC4(C)CCC32)C1 (configuration not stated)
inactive: [1] 43% | [2] -1.8% | [3] 52.7% | [4] -4.95% | [5] 8.4% | [6] 28.9%

Cc1ccc2cccc(OC(=O)Nc3cc(Cl)c(Cl)cc3Cl)c2n1
inactive: [1] -5.7% | [2] -17.8% | [3] 4.5% | [4] -4.8% | [5] -14.2% | [6] 3.9%

O=[N+]([O-])c1cccc(/C=C/C=C/c2ccc(Cl)c(Cl)c2)c1
inactive: [1] 7.65% | [2] 9.3% | [3] 30.3% | [4] 3.65% | [5] 28.2% | [6] 4.1%

CC(=O)NC(CCC(=O)C=[N+]=N)C(=O)O (configuration not stated)
inactive: [1] 18.4% | [2] -14.7% | [3] 33.5% | [4] 14.1% | [5] 23.8% | [6] 12.6%

COC(=O)C(/C(=N/NC(=O)c1ccncc1)C(=O)Nc1ccccc1OC)c1nc2ccc(Cl)cc2[nH]c1=O (configuration not stated)
inactive: [1] 5.8% | [2] -6% | [3] -11% | [4] -38% | [5] -17.7% | [6] 11.4%

O=C(NNc1ccccc1)c1ccc(Cl)cc1Cl
inactive: [1] 3.5% | [2] -9.4% | [3] 50% | [4] -0.05% | [5] 50.4% | [6] 34.9%

O=c1n(-c2ccccc2)c(=O)n2n1C1C=CC2C23C=CC12CCCC3 (configuration not stated)
inactive: [1] 13.8% | [2] 7.85% | [3] 9.05% | [4] 12% | [5] 26.2% | [6] 22.8%
